± gives the standard deviation.
These sequences were tested on MILI (PIWIL2) piRISC loaded with piRNA #1 (26 nt) (assay: pre-steady-state target cleavage rate (min^-1); guide: piRNA #1 5'p-UGAGGUAGUAGGUUGUAUAGUAUCCA; MIWI and MILI are mouse PIWI proteins and EfPiwi is from a freshwater sponge; tags in brackets are library labels; higher = faster piRNA-guided slicing of the target). Conditions: auxiliary factor: 500 nM mouse GTSF1.
Summary of the method: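 The pre-steady-state cleavage rate came from a burst-and-steady-state fit to pooled data from three Cleave-'n-Seq trials, in which uncleaved targets were sequenced and normalised to depth and to weakly complementary targets. Each reaction held 0.1 nM transcribed, DNA-blocked target RNA library and 1 nM active affinity-purified piRISC carrying one synthetic guide, with or without 500 nM GTSF1 partner protein, in HEPES–potassium acetate buffer at 33 °C for 0–8 or 0–960 min. k3 was capped at 0.0001 min^-1.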

Sequence	pre-steady-state target cleavage rate
GGAGACCUAUGUAUACAUGGAUGAUGGAGA [g14:g19:cont:t1A]	< 0.0001
GGAGACCUAACUAAACAACGUACUACCUCA	0.00971 ± 0.005
GGAGACGAAACUAAACAACCUACUACCUCA	0.145 ± 0.022
GGAGACCUUACUUAUCAACCUACUACCUCA	0.0518 ± 0.014
GGAGACCUAUGUAUACAAACUACUACCUCA	0.111 ± 0.012
GGAGACCUAAGAUUACAACCUACUACCUCA	0.0144 ± 0.0043
GGAGACCUAUGAAUACAACCUACUAACCUCA	0.0105 ± 0.0027
GGAGACCUAUGAUAACAACCUCCUACCUCA	0.00522 ± 0.0021
GGAGACCAUACUAUAGUACCUACUACCUCA	0.149 ± 0.018
GGAGACCUAACUAUACUACCUAGUACCUCA	0.0154 ± 0.0058
GGAGACCUUACUAUACAUCCUACUUCCUCA	0.183 ± 0.031
GGAGACCAUAGUAUACAACCAACUACCUCA	0.00718 ± 0.0021
GGAGACCUAUGUAUACACCCUACUACCUCA	0.0161 ± 0.0035
GGAGACCUAACUAUAGAAGCUACUACCUCA	0.156 ± 0.029
GGAGAGGAUAGUAUUCAACCUACUACCUCA	0.0731 ± 0.011
GGAGACCUAUGUAUACAGCCUACUACCUCA	0.0196 ± 0.0053
GGAGACCUAUCUUUACAACCUACUACGUCA	0.0265 ± 0.0062
GGAGACCUAUGAUAUGUUCCUACUACCUGA	< 0.0001
GGAGACCUUACUAUAGAAGCUACUACCUCA	0.134 ± 0.015
GGAGACCUAACUAAACAACCUACAACCUCA	0.131 ± 0.029

Sequence	pre-steady-state target cleavage rate
GGAGACCAUACUAUACAACCUACACCUCA	0.00885 ± 0.0037
GGAGACCUUUCUAUAGAACCUACUACCUCA	0.0818 ± 0.011
GGAGACCUAUGAUAUGAACUACUACCUCA	0.00657 ± 0.0021
GGAGACCUAUGUUUACAACCUACUACCUCA	0.0117 ± 0.0031
GGAGACGAAACUAUAGAACCUACUACCUCA	0.146 ± 0.014
GGAGACCAUACUAUACAACCUACUCCCUCA	0.106 ± 0.017
GGAGACCUAUCUAUAGAACCUACUUCCUCA	0.00536 ± 0.0024
GGAGACCUAACUAUACAACCUACUUCCACA	0.0458 ± 0.022
GGAGACCUUACUAAACAACGUACUACCUCA	0.015 ± 0.0024
GGAGACCUAUGAUAACAUCCUACUACCUCA	0.00447 ± 0.0023
GGAGACCUAUCUAUACAACCAACUACCACA	0.00574 ± 0.0023
GGAGACCUAACUUUACAAGCUACUACCUCA	0.135 ± 0.025
GGAGACCAUACUAUACAAGCAACUACCUCA	0.00864 ± 0.003
GGAGACCUAUCUAUACAACCUACUAACCUCA	0.143 ± 0.014
GGAGACCUAUCUAUACAUCCUACUAGCUCA	0.125 ± 0.019
GGAGACCUUACAAUACAACCUACUUCCUCA	0.0632 ± 0.014
GGAGACCUUACUAUAGAACCUACUAGCUCA	0.00445 ± 0.0038
GGAGACCUAUGAUAUGAACCACUACCUCA	< 0.0001
GGAGACCUAUCUAUACAACGUACUUCCUCA	0.0209 ± 0.0035
GGAGACCUAUGUAUACAAUCUACUACCUCA	0.0642 ± 0.011

From the supplement of paper PMC10338343
